The values below come from PubChem BioAssay AID493098 (Sanford-Burnham Center for Chemical Genomics, 2011).

Molecules are shown by their SMILES. Screen size: about 340,000 compounds; about 1,700 (0.5%) were called active.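 Rule for the calls: active = compounds whose inhibition of the agonist-driven luminescence signal at 20 µM reaches about 50% (limit read from the data); inactive = the rest.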 The sample as a whole holds a higher share of actives than the screen did.

Usually inhibition stands for the change of the read-out against control, counted positive when it falls.

For this test, the target named is C-C chemokine receptor type 6 (Homo sapiens) (UniProt P51684). The test is described as follows: CCR6 receptor antagonists, primary screen, cell-based, CHO-K1, luminescence, beta-arrestin, uHTS (AID 493098).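 Note: cells stimulated with CCL20 at 14 nM final; plate controls were DMSO with CCL20 for no effect and DMSO without agonist for full effect.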 The settings on record: CHO-K1 CCR6 PathHunter beta-arrestin, CCL20-stimulated, at 20 µM, hits give high values.
Sequence of C-C chemokine receptor type 6 (Homo sapiens) (P51684 whole entry, looked up): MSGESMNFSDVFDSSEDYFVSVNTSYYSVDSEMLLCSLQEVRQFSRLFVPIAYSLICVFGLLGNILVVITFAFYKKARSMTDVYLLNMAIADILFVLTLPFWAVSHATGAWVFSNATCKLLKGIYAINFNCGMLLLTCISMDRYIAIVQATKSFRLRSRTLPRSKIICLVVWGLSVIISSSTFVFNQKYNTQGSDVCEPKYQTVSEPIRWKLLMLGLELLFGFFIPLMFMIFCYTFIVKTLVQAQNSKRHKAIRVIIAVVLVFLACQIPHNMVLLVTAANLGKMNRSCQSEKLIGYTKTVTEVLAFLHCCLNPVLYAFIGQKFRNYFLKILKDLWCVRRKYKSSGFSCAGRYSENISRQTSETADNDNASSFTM
On to `CC1(C)C=Cc2c(ccc3c2OC[C@@H](c2ccc(O)cc2O)C3)O1`, for which the inhibition is -20.6% (inactive).

On to `S=C(NCCc1ccccc1)NCC1CCCO1` (centres undefined), for which the inhibition is 8.39% (inactive).

With `COc1cccc(CN2CCN(Cc3ccc4cccc(F)c4n3)CC2CCO)c1` (centres undefined), the inhibition is 11.8% (inactive).

In the case of `O=[N+]([O-])c1cc(Cl)cc(/C=N/NC(=S)Nc2cc(S(=O)(=O)N3CCOCC3)ccc2Cl)c1O`, the inhibition was 63.1% (active).

Regarding `Cc1ccc(NC(=S)Nc2ccc(F)cc2)cc1`, the inhibition was -4.89% (inactive).

As for `CN(CC(=O)Nc1cccc(F)c1)C(=O)C1CSC2(C)CCC(=O)N12` (centres undefined), the inhibition was 9.77% (inactive).

Take `Cc1c(Cl)cccc1NC(=O)CSc1ccc(-c2cccnc2)nn1`: the inhibition is 12.9% (inactive).

For the compound `COCCn1c(SCC(=O)Nc2nc(C)cs2)nnc1C(C)C`, the inhibition was -5.85% (inactive).

For `CCN1CCC(O)(/C=C/c2ccc(C)cc2)C(C(=O)/C=C/c2ccc(C)cc2)C1` (centres undefined), the inhibition was 63.6% (active).

Regarding `CCOc1ccc2[nH]c3nc(SCC(=O)NC4CCCC4)nnc3c2c1`, the inhibition was 15.4% (inactive).

Regarding `CCOC(=O)c1nnn2c1nc(N1CCN(c3ccccc3)CC1)c1ccccc12`, the inhibition is 13.9% (inactive).

Turning to `COc1cc(/C=C2/SC(=S)N(Cc3ccccc3)C2=O)cc(OC)c1O`, the inhibition was 52.9% (active).

Take `COC(=O)c1cccc(N(C(=O)CNC(=O)c2cccs2)C(C(=O)NCC2CCCO2)c2ccc(OC)c(OC)c2)c1` (centres undefined): the inhibition is -0.67% (inactive).

Consider `Cc1ccc(S(=O)(=O)NCc2ccc(C(=O)NC3CCC(C)CC3)cc2)cc1` (centres undefined), for which the inhibition is 19.3% (inactive).

For the compound `CCC(CC)c1nnc(NC(=O)C2=COCCO2)s1`, the inhibition is -8.69% (inactive).

In the case of `COc1cccc(/C=C2/SC(=S)N(CC(=O)NC3C=CS(=O)(=O)C3)C2=O)c1` (centres undefined), the inhibition was -8.12% (inactive).

`C/C(N)=C(/C#N)C(=O)COC(=O)C1=NN(c2ccccc2)C(=O)CC1`: the inhibition is 7.03% (inactive).

Turning to `O=C1c2ccccc2-c2ncnc3c(N4CCOCC4)cc(N4CCOCC4)c1c23`, the inhibition was 55.9% (active).

On to `COC(=O)C1NN=C(C(=O)c2ccc(Br)cc2)C1c1cccc(Br)c1` (centres undefined), for which the inhibition is 52.8% (active).

As for `CCC(=C/c1sc2ccc3ccccc3c2[n+]1C)/C=C1\Sc2ccc3ccccc3c2N1C`, the inhibition was 66.6% (active).

As to `COc1ccc(OC(C)C(=O)Nc2cccnc2)cc1` (centres undefined), the inhibition was 9.87% (inactive).

In the case of `Cc1c(S(=O)(=O)N2CC(C)CC(C)C2)c(=O)n(C)c(=O)n1C` (centres undefined), the inhibition is -1.65% (inactive).

For `COc1ccc(NC(=O)CCCC(=O)c2ccccc2)cc1`, the inhibition was -6.21% (inactive).

For the compound `COc1ccc(C(C#N)(CC(=O)O)c2cnccn2)cc1OC` (centres undefined), the inhibition was 14.6% (inactive).

Consider `O=C(c1ccc(Cl)cc1)N1N=C(c2ccccn2)CC1(O)C(F)(F)F` (centres undefined), for which the inhibition is 57.1% (active).

Regarding `CN(O)C(=S)c1ccccc1`, the inhibition is 95.7% (active).

With `CC(=O)c1cccc(NC(=O)N2CCCC2C(=O)NCCC(C)C)c1` (centres undefined), the inhibition is 8% (inactive).

For `CCOC(=O)c1cnc(Nc2nc3ccccc3o2)nc1CSC(=S)N1CCCCC1`, the inhibition is 66.8% (active).

Take `Cc1ccc(Br)c(NS(=O)(=O)c2cccc(C(=O)N3CCNC(=O)C3)c2)c1`: the inhibition was -11% (inactive).

As to `CCCOC(=O)c1c(NC(=O)c2cnn3c2NC(c2ccccc2)CC3C(F)(F)F)sc2c1CCCC2` (centres undefined), the inhibition was 8.83% (inactive).

Take `Oc1ccc(N=Nc2nccs2)c(O)c1`: the inhibition was 67% (active).

For `Cc1ccc(OS(=O)Nc2cccc3nccnc23)cc1` (centres undefined), the inhibition is 55.4% (active).

For the compound `Cc1cc2oc(=O)cc(CN(C)Cc3ccc(OC(F)F)cc3)c2cc1Cl`, the inhibition is 21.5% (inactive).

In the case of `Cc1ccccc1C(=O)OC1OC(=O)C(Cl)=C1Nc1ccccc1` (centres undefined), the inhibition is 17.2% (inactive).

Regarding `O=C(NC(Nc1nc2ccc([N+](=O)[O-])cc2s1)(C(F)(F)F)C(F)(F)F)c1ccccc1`, the inhibition is 34.6% (inactive).

Take `CSCCC(NC(=O)COc1ccccc1)C(=O)OCc1ccc(Cl)cc1` (centres undefined): the inhibition was -15.3% (inactive).

Regarding `O=C(NC1=CC(=O)c2ccccc2C1=O)c1ccccc1`, the inhibition is 83% (active).

On to `O=C(CSc1ccc2nnc(-c3ccccc3)n2n1)N1CCCc2ccccc21`, for which the inhibition is -9.56% (inactive).

As for `CCc1nnc(NC(=O)C2CCN(C(=O)c3ccccc3C)CC2)s1`, the inhibition is 1.37% (inactive).

Turning to `Cc1nc2cc(C(F)(F)F)ccc2n1CCNc1nc(-c2cc(Cl)c(N)c(Cl)c2)cs1`, the inhibition is 6.34% (inactive).

In the case of `Cc1cc(C(=O)N/N=C/c2cc([N+](=O)[O-])cc(C)c2O)n[nH]1`, the inhibition is 34.7% (inactive).

For the compound `CN(CC(=O)Nc1ccc(OC(F)F)cc1)S(=O)(=O)/C=C/c1ccccc1`, the inhibition was 59.9% (active).

Turning to `Cc1ccc(Cn2c(C)c3cnn(CC(=O)NCc4ccccn4)c(=O)c3c2C)cc1`, the inhibition was -8.58% (inactive).

With `COc1ccc(CCC(=O)c2ccc(OC)cc2)cc1`, the inhibition was 11.9% (inactive).

Turning to `O=c1[nH]c(CN2CCN(S(=O)(=O)c3ccc4c(c3)OCCO4)CC2)nc2sc3c(c12)CCCC3`, the inhibition was 10.3% (inactive).

As for `CCOc1ccc(C(=O)Nc2nccs2)cc1[N+](=O)[O-]`, the inhibition is 4.46% (inactive).

In the case of `O=C(C1CCCO1)N(Cc1ccccc1)c1ccccc1` (centres undefined), the inhibition is 2.47% (inactive).

`NS(=O)(=O)c1ccc(CCNS(=O)(=O)c2cccc3cccnc23)cc1`: the inhibition was 12.6% (inactive).

As to `O=C(O)c1ccccc1/C=N/Nc1ccc(S(=O)(=O)Nc2ccc(Cl)cc2)cc1[N+](=O)[O-]`, the inhibition is 46.4% (inactive).

Turning to `CCCN(C(=O)COC(=O)CNS(=O)(=O)c1ccc(NC(C)=O)cc1)C1CCS(=O)(=O)C1` (centres undefined), the inhibition is 4.25% (inactive).

Regarding `O=[N+]([O-])c1c(NCCO)cc(Sc2nc3ccccc3s2)c2nonc12`, the inhibition was 114% (active).

For `CCOc1ccccc1NC(=O)COc1ccc(S(=O)(=O)N2CCCC2)cc1`, the inhibition was 17.1% (inactive).

As for `CSc1nnc(NC(=O)c2nc(S(=O)(=O)Cc3ccc(C)cc3)ncc2Cl)s1`, the inhibition was -1.49% (inactive).

`COc1cccc(NC(=O)c2cc(S(=O)(=O)N3CCc4ccccc43)cn2C)c1`: the inhibition was -11.8% (inactive).

Take `c1ccc2c(c1)OC1OC2Oc2ccccc21`: the inhibition is 19.4% (inactive).

For the compound `COc1cccc(CNC(=O)c2cccnc2Sc2ccc(Cl)cc2)c1`, the inhibition was -12.9% (inactive).

Turning to `CN1C=CC=C/C1=C1\SC(=S)N(Cc2ccccc2)C1=O`, the inhibition was 25.3% (inactive).

Regarding `Cc1ccc2cccc(O)c2[n+]1[O-]`, the inhibition was 54.9% (active).

For the compound `Nc1nnnn1/N=C/c1cc([N+](=O)[O-])ccc1O`, the inhibition is 23.1% (inactive).

As to `Cc1ccc(CS(=O)(=O)c2ncc(Cl)c(C(=O)Nc3nnc(C)s3)n2)cc1`, the inhibition is -7.39% (inactive).

For `C=CCn1c(C(C)NC(=O)CC)nc2ccccc21` (centres undefined), the inhibition is 2.5% (inactive).

Turning to `COc1cc(/C=C2/C(=O)NN(c3ccc(F)cc3)C2=O)cc([N+](=O)[O-])c1O`, the inhibition was 51.9% (active).

For the compound `O=C(O)CCN(Cc1ccccc1)S(=O)(=O)c1c(Cl)cccc1Cl`, the inhibition is 4.62% (inactive).

For `CCOc1ccc(-n2c(O)c(/C=N/Nc3nc(C)cc(C)n3)c3ccccc3c2=O)cc1`, the inhibition is 52.4% (active).

Take `Cc1ccc(-n2c(O)c(C=Nc3ccc(S(=O)(=O)Nc4ncccn4)cc3)c3ccccc3c2=O)cc1C`: the inhibition was 13.7% (inactive).

`Cc1nc(SCC(=O)NC2CCCCC2C)c(C#N)c(C)c1C` (centres undefined): the inhibition is 13% (inactive).

With `O=C(CN1CCN(C(=S)NC2CCCC2)CC1)Nc1ccc(Oc2ccccc2)cc1`, the inhibition was 10.7% (inactive).

Turning to `O=C(NNC(=O)c1cnccc1C(F)(F)F)c1ccc(Cl)cc1`, the inhibition was -1.91% (inactive).

On to `C=CCC(C(=O)c1ccccc1)[N+](C)(C)CC=C` (centres undefined), for which the inhibition was -0.91% (inactive).

With `CN(CC(=O)O)C(=O)c1ccccc1`, the inhibition is -10.2% (inactive).

Regarding `CSCCC(NC(=O)COc1ccccc1)C(=O)OCCOc1ccc(Br)cc1` (centres undefined), the inhibition is 12.1% (inactive).

As for `CC(=O)NC(CC(=O)Nc1ccc(S(=O)(=O)N2CCOCC2)cc1)c1ccccc1` (centres undefined), the inhibition was 4.97% (inactive).

With `Cc1ccc(/C([O-])=C(/C(=S)NCc2ccco2)[n+]2ccccc2)cc1[N+](=O)[O-]`, the inhibition is 14.2% (inactive).

Consider `CCCC1CCC(=NNC(=S)NCCc2ccccc2)CC1` (centres undefined), for which the inhibition is 54.4% (active).

Turning to `O=C(O)c1ccc(NN=CC2=C(N3CCOCC3)/C(=C/c3ccccc3)CC2)cc1`, the inhibition was -7.52% (inactive).

Turning to `O=C(Nc1ccc(F)cc1)c1ccc(S(=O)(=O)NCc2cccnc2)cc1`, the inhibition is -1.15% (inactive).

Turning to `COc1ccc2sc(-c3ccc(N(C)C)cc3)c(C#CCO)c2c1`, the inhibition is -34.2% (inactive).

As to `COC(=O)c1ccc(NC(=S)NN2CCOCC2)cc1`, the inhibition was 1.46% (inactive).

`Cc1ccc2c(C)c(C(=O)N3CCC(N4CCC(C(=O)NC5CC5)CC4)CC3)oc2c1`: the inhibition is 1.71% (inactive).

Turning to `Cc1csc(SCC(=O)N(c2ccccc2)C(C)C)n1`, the inhibition is 13.7% (inactive).

Take `S=C(NN=C1CCN(Cc2ccccc2)CC1)NC1CCCCC1`: the inhibition was 21.4% (inactive).

With `C/C=C/C=C/C(=O)O`, the inhibition is -5.26% (inactive).

Consider `CC1CCCC(NC(=O)CSc2nccn2C)C1C` (centres undefined), for which the inhibition was 7.72% (inactive).

On to `Cc1ccc(S(=O)(=O)N2CCN(CC(=O)N/N=C/c3cc([N+](=O)[O-])ccc3Cl)CC2)cc1`, for which the inhibition is -22.1% (inactive).

Consider `COc1ccccc1C1SCCN1C(=O)c1ccc([N+](=O)[O-])cc1` (centres undefined), for which the inhibition was -4.39% (inactive).

For the compound `O=S(=O)(Nc1cc(Cl)ccc1N1CCOCC1)c1ccccc1Cl`, the inhibition is 17.2% (inactive).

With `CC(C)(C)CN1CCNC(=O)C1CC(=O)NC1Cc2ccccc2C1` (centres undefined), the inhibition was -8.22% (inactive).

Consider `Cc1ccccc1N1C(=O)C2ON(c3ccccc3)C(c3ccncc3)C2C1=O` (centres undefined), for which the inhibition was -6.39% (inactive).

`CN(CCc1ccccn1)C(=O)c1ccc(OC2CCN(CCc3ccccc3)CC2)cc1`: the inhibition is 13.6% (inactive).

As to `COc1ccc(C(=O)NC(=S)NNC(=O)CCc2ccccc2)cc1`, the inhibition is 63.5% (active).

For the compound `Cc1nc2nc(C)c(NS(=O)(=O)c3ccc(C(C)(C)C)cc3)c(=O)n2[nH]1`, the inhibition is 6.13% (inactive).

Consider `CC(=O)c1sc(N/N=C/c2ccc(C(C)C)cc2)nc1C`, for which the inhibition was -0.42% (inactive).

Consider `Cc1cc(Cl)c(S(=O)(=O)NCc2cccnc2)cc1OCC(N)=O`, for which the inhibition is -11.7% (inactive).

On to `COc1ccc(C(=O)NC2CC2)cc1OC1CCN(C/C=C/c2ccccc2)CC1`, for which the inhibition was 3.46% (inactive).
